# For some assays here: Potency and affinity values are given separately.
# Tests used:
# Parameters in all cases: scale not given: direction of the effect not stated beside the values
# [1] = target: Protein translocase subunit SecA (Escherichia coli (strain K12)) (UniProt P10408); experiment: Assay to Identify E. coli SecA ATPase Inhibitors; assay type: functional; conditions: 30 µM
# [2] = target: T1, Ubiquitin-activating enzyme e1, putative (Leishmania donovani (strain BPK282A1)) (UniProt E9BSI1); experiment: Leishmania donovani Ubiquitin Activating Enzyme (LdE1); assay type: functional; conditions: 30 µM
# T1 sequence (whole entry): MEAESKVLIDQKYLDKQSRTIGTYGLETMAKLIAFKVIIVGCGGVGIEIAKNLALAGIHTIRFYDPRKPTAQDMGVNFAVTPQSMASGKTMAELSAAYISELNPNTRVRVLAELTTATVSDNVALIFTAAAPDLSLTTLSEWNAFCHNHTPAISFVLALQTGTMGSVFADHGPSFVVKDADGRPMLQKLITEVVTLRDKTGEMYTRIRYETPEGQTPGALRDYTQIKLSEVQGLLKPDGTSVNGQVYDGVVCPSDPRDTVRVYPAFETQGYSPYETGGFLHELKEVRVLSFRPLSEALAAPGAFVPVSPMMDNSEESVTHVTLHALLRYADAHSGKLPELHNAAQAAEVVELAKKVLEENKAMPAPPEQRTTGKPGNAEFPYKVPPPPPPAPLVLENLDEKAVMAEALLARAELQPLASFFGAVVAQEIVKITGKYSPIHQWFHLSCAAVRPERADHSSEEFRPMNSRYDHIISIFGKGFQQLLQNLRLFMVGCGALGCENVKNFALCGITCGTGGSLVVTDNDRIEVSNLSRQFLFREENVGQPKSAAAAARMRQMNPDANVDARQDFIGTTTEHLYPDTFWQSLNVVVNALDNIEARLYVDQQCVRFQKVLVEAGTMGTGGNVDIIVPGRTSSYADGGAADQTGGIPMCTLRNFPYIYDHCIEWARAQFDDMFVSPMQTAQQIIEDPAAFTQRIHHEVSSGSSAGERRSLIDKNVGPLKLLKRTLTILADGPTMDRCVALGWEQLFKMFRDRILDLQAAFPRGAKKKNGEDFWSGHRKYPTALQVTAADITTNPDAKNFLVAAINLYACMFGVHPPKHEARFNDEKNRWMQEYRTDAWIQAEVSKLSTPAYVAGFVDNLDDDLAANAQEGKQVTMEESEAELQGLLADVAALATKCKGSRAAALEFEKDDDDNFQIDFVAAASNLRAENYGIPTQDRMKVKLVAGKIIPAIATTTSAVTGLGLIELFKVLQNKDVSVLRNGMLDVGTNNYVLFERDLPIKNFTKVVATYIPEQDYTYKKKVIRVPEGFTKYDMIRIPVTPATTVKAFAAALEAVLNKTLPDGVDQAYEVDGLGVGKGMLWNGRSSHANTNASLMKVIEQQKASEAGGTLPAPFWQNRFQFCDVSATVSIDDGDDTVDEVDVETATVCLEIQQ
# [3] = target: AMP-activated protein kinase, AMPK (Homo sapiens) (UniProt P54646+O43741+P54619+Q9UGJ0+Q9Y478+Q13131+Q9UGI9); experiment: AMP-dependent Kinase enzyme assay. An in vitro enzyme assay that detects ADP turnover that is directly proportional to AMPK activity. This uses naive AMPK that is activated during the assay with MK-8722; assay type: functional; conditions: 30 µM
# [4] = target: Sialic acid-binding Ig-like lectin 9 (Homo sapiens) (UniProt Q9Y336); experiment: Hs-Siglec9 ALPHAscreen SOP 20170721; conditions: 10 µM
# Trypanosoma cruzi = experiment: Trypanosoma cruzi phosphomannomutase and mannose-1-phosphate guanylyltransferase assay; assay type: functional; conditions: 10 µM
# [5] = target: T2, Arginase-2, mitochondrial (Homo sapiens) (UniProt P78540); experiment: in vitro enzyme assay to detect the production of urea directly proportional to the activity of Arginase II; assay type: functional; conditions: 33.3 µM; further: in the data most compounds retested in dose-response had high values
# T2 sequence (whole entry): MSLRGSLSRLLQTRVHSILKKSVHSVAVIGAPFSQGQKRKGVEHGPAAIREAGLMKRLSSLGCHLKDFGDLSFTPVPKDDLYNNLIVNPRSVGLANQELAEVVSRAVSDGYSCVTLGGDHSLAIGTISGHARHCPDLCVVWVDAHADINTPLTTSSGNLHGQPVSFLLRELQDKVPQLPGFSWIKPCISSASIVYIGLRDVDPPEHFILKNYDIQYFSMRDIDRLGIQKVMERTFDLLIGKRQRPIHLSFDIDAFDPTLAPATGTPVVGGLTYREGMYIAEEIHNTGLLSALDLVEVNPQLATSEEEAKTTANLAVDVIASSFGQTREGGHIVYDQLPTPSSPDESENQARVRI
# [6] = target: T3, Proteasome subunit beta (Trypanosoma cruzi) (UniProt O96673); experiment: Trypanosoma cruzi proteasome chymotrypsin-like activity (TcProtChymo) assay.; further: in the data most compounds retested in dose-response had high values; assay type: functional; conditions: 9.37 µM
# T3 sequence (whole entry): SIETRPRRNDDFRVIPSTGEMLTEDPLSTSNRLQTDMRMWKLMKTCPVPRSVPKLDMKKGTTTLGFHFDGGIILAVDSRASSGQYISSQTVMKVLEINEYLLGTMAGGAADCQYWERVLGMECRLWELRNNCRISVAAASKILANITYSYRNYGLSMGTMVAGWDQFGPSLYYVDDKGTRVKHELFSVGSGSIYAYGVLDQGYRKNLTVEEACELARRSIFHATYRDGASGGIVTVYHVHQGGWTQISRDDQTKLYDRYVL
# Homo sapiens = species on record: Homo sapiens; experiment: To identify inhibition of the IFN signalling (Jak-Stat) pathway via expression of an eGFP reporter gene under the control of an IFN-stimulated response element (ISRE) containing MxA promoter.; assay type: functional; conditions: 30 µM
# [7] = target: T4, Tyrosyl-tRNA synthetase, putative (Trypanosoma cruzi (strain CL Brener)) (UniProt Q4DSP6); experiment: Trypanosoma cruzi tyrosyl tRNA synthetase (TcYRS) _High Tyrosine SOP; assay type: functional; conditions: 30 µM; further: in the data most compounds retested in dose-response had high values
# T4 sequence (whole entry): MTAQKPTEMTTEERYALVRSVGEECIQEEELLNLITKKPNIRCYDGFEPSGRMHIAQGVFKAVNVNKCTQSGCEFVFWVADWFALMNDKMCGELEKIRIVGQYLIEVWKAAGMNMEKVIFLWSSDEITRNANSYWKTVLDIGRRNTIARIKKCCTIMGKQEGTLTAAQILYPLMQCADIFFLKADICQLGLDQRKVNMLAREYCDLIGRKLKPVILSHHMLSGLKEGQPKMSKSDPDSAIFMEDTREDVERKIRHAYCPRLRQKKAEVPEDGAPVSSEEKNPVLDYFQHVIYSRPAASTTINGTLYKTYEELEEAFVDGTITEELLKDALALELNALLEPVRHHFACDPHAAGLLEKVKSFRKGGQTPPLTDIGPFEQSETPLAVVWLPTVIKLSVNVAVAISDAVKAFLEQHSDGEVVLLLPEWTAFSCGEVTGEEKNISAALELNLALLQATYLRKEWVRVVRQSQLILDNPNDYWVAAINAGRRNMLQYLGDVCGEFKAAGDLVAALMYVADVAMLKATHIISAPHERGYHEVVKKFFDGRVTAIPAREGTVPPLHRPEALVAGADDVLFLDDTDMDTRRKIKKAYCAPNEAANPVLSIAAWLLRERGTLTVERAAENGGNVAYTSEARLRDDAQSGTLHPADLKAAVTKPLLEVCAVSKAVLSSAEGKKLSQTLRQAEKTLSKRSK
# [8] = target: T4, Tyrosyl-tRNA synthetase, putative (Trypanosoma cruzi (strain CL Brener)); experiment: Trypanosoma cruzi tyrosyl tRNA synthetase (TcYRS) SOP; assay type: functional; conditions: 30 µM
# [9] = target: Chromo domain-containing protein 1 (Saccharomyces cerevisiae (strain ATCC 204508 / S288c) (Baker's yeast)) (UniProt P32657); experiment: ScCHD-1 Enzyme Inhibition Assay; assay type: functional; conditions: 30 µM; further: in the data most compounds retested in dose-response had high values
# Chain of Chromo domain-containing protein 1 (Saccharomyces cerevisiae (strain ATCC 204508 / S288c) (Baker's yeast)) (P32657 whole entry, the tested form may be a part): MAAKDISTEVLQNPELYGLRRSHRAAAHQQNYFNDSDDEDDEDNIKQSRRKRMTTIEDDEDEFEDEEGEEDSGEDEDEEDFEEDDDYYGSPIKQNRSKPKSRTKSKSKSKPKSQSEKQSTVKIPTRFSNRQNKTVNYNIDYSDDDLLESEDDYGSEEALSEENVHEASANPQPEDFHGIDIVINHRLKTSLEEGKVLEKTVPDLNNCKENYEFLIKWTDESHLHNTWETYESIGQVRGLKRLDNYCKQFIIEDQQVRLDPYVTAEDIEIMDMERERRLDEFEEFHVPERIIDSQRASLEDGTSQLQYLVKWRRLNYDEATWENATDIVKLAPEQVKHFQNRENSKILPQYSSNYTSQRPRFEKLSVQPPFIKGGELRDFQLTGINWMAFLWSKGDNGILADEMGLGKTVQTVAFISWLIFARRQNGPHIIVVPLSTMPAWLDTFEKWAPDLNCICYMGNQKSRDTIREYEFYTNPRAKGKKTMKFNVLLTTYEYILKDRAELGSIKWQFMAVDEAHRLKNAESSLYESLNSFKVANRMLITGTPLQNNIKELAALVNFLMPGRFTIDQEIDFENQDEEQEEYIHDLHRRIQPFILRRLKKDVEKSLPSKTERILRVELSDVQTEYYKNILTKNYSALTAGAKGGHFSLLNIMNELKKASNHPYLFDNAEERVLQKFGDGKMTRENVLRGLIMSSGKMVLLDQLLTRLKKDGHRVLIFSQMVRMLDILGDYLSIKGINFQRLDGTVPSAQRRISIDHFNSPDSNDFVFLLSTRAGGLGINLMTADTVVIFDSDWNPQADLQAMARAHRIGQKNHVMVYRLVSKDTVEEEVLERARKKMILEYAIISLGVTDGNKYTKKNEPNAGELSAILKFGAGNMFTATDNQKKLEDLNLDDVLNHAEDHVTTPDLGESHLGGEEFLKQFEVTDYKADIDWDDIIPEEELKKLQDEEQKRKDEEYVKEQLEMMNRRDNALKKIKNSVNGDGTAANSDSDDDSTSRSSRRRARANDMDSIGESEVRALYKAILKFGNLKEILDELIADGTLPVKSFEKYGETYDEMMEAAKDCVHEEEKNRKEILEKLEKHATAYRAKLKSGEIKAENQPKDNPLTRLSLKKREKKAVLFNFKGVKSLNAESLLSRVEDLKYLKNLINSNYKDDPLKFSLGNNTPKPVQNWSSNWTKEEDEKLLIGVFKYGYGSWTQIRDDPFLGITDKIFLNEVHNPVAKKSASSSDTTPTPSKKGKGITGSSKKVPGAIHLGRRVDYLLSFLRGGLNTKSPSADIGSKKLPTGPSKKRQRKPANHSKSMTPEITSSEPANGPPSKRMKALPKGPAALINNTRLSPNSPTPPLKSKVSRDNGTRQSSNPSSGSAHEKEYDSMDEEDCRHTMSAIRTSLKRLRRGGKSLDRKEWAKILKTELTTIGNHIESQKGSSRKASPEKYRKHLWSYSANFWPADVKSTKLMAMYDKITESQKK
# Chain of Sialic acid-binding Ig-like lectin 9 (Homo sapiens) (Q9Y336 whole entry): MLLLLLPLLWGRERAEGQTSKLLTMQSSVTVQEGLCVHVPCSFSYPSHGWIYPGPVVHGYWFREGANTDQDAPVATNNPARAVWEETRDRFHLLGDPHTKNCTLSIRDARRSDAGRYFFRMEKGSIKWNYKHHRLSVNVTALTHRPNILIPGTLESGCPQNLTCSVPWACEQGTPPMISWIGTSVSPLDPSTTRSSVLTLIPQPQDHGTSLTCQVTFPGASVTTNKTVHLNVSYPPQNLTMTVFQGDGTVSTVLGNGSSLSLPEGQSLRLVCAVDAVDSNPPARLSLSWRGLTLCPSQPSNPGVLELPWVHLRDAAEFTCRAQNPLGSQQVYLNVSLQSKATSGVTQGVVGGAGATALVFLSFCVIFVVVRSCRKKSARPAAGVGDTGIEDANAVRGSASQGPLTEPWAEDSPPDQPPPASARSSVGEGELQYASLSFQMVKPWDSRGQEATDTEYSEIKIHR
# Chain of Protein translocase subunit SecA (Escherichia coli (strain K12)) (P10408 whole entry): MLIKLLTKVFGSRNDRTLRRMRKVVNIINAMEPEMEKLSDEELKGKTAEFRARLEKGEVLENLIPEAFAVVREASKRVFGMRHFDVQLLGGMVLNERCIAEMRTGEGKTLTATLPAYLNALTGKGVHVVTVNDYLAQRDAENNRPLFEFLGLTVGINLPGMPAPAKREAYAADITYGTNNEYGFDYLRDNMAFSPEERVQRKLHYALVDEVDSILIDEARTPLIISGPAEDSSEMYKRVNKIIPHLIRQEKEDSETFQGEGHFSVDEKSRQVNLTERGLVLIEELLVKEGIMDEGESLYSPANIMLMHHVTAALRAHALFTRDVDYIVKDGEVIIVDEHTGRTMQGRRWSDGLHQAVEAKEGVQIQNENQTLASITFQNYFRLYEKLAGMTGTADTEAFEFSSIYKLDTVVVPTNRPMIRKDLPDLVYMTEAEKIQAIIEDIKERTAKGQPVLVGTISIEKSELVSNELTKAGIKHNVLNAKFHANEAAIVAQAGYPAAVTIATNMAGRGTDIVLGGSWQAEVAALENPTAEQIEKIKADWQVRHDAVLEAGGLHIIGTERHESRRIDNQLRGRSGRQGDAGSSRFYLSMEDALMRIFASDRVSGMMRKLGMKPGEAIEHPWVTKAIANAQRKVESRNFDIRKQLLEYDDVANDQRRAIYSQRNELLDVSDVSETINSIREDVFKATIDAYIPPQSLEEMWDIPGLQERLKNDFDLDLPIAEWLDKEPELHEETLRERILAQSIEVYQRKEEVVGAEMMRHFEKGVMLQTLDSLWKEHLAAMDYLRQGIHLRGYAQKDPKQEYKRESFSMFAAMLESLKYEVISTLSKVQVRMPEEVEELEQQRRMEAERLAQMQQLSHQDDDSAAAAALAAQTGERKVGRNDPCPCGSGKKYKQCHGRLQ
Structure (SMILES),Percent Effect [1] [%],Percent Effect [2] [%],Percent Effect [3] [%],Percent Effect [4] [%],Percent Effect (Trypanosoma cruzi) [%],Percent Effect [5] [%],Percent Effect [6] [%],Percent Effect (Homo sapiens) [%],Percent Effect [7] [%],Percent Effect [8] [%],Percent Effect [9] [%]
CNS(=O)(=O)c1cc(C(=O)NC2CCOc3ccccc32)cc(C)c1C (configuration not stated),-6.38,-2.63,13.9,-3.37,-3.41,-4.73,8.53,-0.414,4.25,7.79,7.83
O=C(Nc1ccccc1F)N1CCN(Cc2noc(C3CC3)n2)CC1,-1.58,11.4,5.8,0.391,-2.36,4.09,8.4,4.54,5.21,20.2,-23.3
COc1ccc(CN2CCn3cc(Cn4cccn4)nc3C2)cc1,-0.217,5.2,5.77,-3.88,-5.03,-3.23,9.4,-15,5.29,-8.97,-4.7
O=C(NC1CC1)[C@@H]1CCO[C@@H]2CCN(C3CCOCC3)C[C@H]21,-7.35,2.6,3.75,6.23,4.62,5.52,8.49,-3.98,6.45,13.6,0.47
CCOc1ccccc1-c1noc(CN2CCCC(O)C2)n1 (configuration not stated),-8.22,0,-0.175,-2.29,7.54,-1.47,1.54,-2.84,0.952,7.06,-13.3
O=C(NCC1CC1)C1CN(C(=O)c2ccncc2)CC12CCOCC2 (configuration not stated),1.79,15.6,-0.39,-4.66,0.296,4.52,17.6,28.1,2.12,19.2,-10.9
CC(C)CN1CCC(NC(=O)c2ccc(F)cc2I)CC1,-4.38,23.6,-16,29.2,7.48,39.7,8.6,-5.59,4.21,17.9,-10.3
Cc1csc([C@@H]2C[C@@H]3CCN(Cc4cnn(C)c4)C[C@H]3O2)n1,-5.44,2.6,-0.433,1.83,-0.0983,-5.52,3.33,-23.4,1.07,1.24,-4
CCNC(=O)N1CCCC(c2noc(CC)n2)C1 (configuration not stated),-3.36,13,3.81,9.2,4.6,3.16,5.09,7.39,5.71,11.8,-13.2
CN(C)S(=O)(=O)N1C[C@@H]2CC[C@H](C1)N(Cc1ccc3nsnc3c1)C2,-6.44,9.72,-22.2,43.5,3.21,21.2,4.04,4.28,2.1,12.8,-5.13
COc1ccccc1OCCN1CCC(N2CCNC2=O)CC1,-6.27,5.41,1.68,3.47,-5.66,3.51,12,18.9,-3.96,-13.4,0.174
CCCS(=O)(=O)N1CCN(c2cc(-n3cnc(C)c3C)nc(C)n2)CC1,-2.71,0,2.33,-0.358,-3.25,9.65,3.16,-2.89,1.07,-3.7,2.9
O=C1O[C@@H]2CN(Cc3cccc(F)c3)C[C@@H]2N1CCCN1CCOCC1,-1.1,10.7,4.3,9.62,2.82,12.5,21.3,9.55,3.83,21,-10.6
CNC(=O)C1(c2cnccn2)CCCN1C(=O)c1ccn(C)n1 (configuration not stated),-5.86,6.76,3.23,-2.02,0.593,-1.16,1.4,7.86,4.3,74,-22
O=C(C[C@@H]1COC[C@H]2CN(Cc3ccc(F)cc3)C[C@@H]12)N1CCOCC1,-9.06,17.3,-1.45,-0.881,-3.73,-10.4,7.58,7.29,-2.12,-5.13,-10.9
COc1cc(C(=O)NS(=O)(=O)c2cccc(C#N)c2)cc(Cl)c1OC,-2.08,-5.41,2.84,4.53,3.44,3.51,1.79,-7.05,-6.93,-1.22,6.51
COCCN(CCc1ccccc1)Cc1nc2c(cnn2C)c(=O)[nH]1,-1.78,13.5,1.09,15.2,1.04,-2.81,-0.36,-11.6,7.39,18.5,-9.44
CC(C)(C#N)C(=O)N1CCCC(c2cc(C(F)(F)F)[nH]n2)C1 (configuration not stated),-6.75,16.2,-6.25,19.3,3.44,-2.03,4.85,14.8,2.97,11,-8.63
Cc1nc2c(c(C)c1CC(=O)Nc1cccc(C#N)c1)c(=O)[nH]n2C,-5.36,7.79,0.36,-4.8,-4.8,-1.9,10.8,16.6,2.86,2.35,-19.9
Cc1cc(C2CCCN2CC(=O)N(CCC#N)c2ccccc2F)on1 (configuration not stated),-2.04,10.8,-3.15,8.81,4.18,-4.99,19.4,8.68,3.96,23.2,-6.79
Cc1ncc2c(n1)CN(Cc1nnc(Cc3ccccc3)o1)CC2,-2.29,24.3,-11.8,1.92,5.66,4.99,13.8,-0.54,29.7,28.1,-9.78
CC(C)c1cccc(CSc2nnc(CN3CCCC3=O)o2)n1,2.49,-2.67,-1.77,-1.76,-0.0974,5.21,-0.174,-2.67,1.64,1.24,0.138
